# Assay outcomes deposited in PubChem by several laboratories.
# Most compounds without a hit are left out; they make up all but 3.8% or so of the library.
# Mdm2-MdmX inh – inhibitors of human Mdm2-MdmX association, primary screen, cell-based, luminescence, split luciferase, SaOS-2, uHTS; 330,000 tested, 3% active; Protein Mdm4 (Homo sapiens) + E3 ubiquitin-protein ligase Mdm2 (Homo sapiens), …; AID 485346, 2010; inhibition, % at 8 µM; SaOS-2 split-luciferase Mdm2/MdmX complementation;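 active = inhibition of at least 50% at 8 µM in the primary screen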
# Shn3 inh set2 – reduction of Shn3 3'UTR firefly luciferase signal, primary screen, Schnurri-3 inhibitor project, cell-based, Clone20 osteoblasts, set 2; Clone20 osteoblast Shn3 3'UTR firefly luciferase, 24 h; AID 588674, 2011; 360,000 tested, 0.52% active; inhibition, % at 12.5 µM;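 active = mean inhibition of at least 75% with every replicate also reaching 75%; inconclusive = mean inhibition at least 75% but some replicate below; inactive = mean inhibition below 75%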;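 also: 0% = median of neutral control wells and 100% = pilot-screen positive control compound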
# Gli-Sufu antag – Gli-Sufu pathway antagonists, primary screen, luciferase luminescence, Sufu-KO-LIGHT cells, uHTS; Sufu-KO-LIGHT fibroblasts, Gli luciferase reporter luminescence; inhibition, % at 5 µM; 340,000 tested, 0.74% active; AID 588413, 2011;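 active = inhibition above about 55%, limit read from the data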;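 also: 0% = DMSO-treated cells and 100% = wells with medium but no cells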
# 697 NFkB inh – inhibitors of PMA/ionomycin-induced NF-kB reporter, 697 cells, primary screen, B-cell NF-kB inhibitor project, cell-based, luminescence, uHTS. 697 B-cell NF-kB luciferase reporter, 16 h. inhibition, % at 4 µM. 330,000 tested, 0.33% active; in the data active = inhibition above about 35%
# Jurkat NFkB inh – inhibitors of induced NF-kB luciferase reporter, primary screen, TCR NF-kB activation inhibitor project, cell-based, luminescence, uHTS; Jurkat, PMA/ionomycin-induced NF-kB luciferase reporter; inhibition, % at 4 µM; 330,000 tested, 0.53% active; AID 435003, 2010; in the data active = inhibition above about 50%
# Mdm2 MdmX conf – Mdm2-MdmX complex disruptors, retested hits, confirmation, luminescence, single concentration; shares compounds with Mdm2-MdmX inh; Mdm2-MdmX binding, luminescent assay; inhibition, % at 8 µM; 10,000 tested, 55% active; AID 489028, 2010; in the data active = inhibition above about 40%
# Full FLuc ctr – full-length luciferase signal inhibition, confirmation, counter-screen for Mdm2/MdmX interaction inhibitor project, cell-based, single concentration, SaOS-2; shares compounds with Mdm2-MdmX inh; SaOS-2 full-length luciferase counterscreen, luminescence; inhibition, % at 8 µM; 6,200 tested, 77% active; AID 504607, 2011;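 active = mean inhibition at 8 µM reaching about 37%, which flags the compound as non-specific, limit read from the data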;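 also: p53-null SaOS-2 cells with luciferase driven by a doxycycline-inducible promoter; compound on cells about two nights before reading with doxycycline added after day one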
# * hit, by the source's call; ? = inconclusive; . = not tested or not shown.
SMILES,Mdm2-MdmX inh,Shn3 inh set2,Gli-Sufu antag,697 NFkB inh,Jurkat NFkB inh,Mdm2 MdmX conf,Full FLuc ctr
CSCCC(=O)N1CCCC(N(C)CCc2ccccc2)C1 (centres undefined),-25,10,4,-6,-11,.,.
CC1(C)CC(N2CCOCC2)=CC(=S)N1,.,-11,.,.,.,.,.
COc1cc(/C=N\NC(=O)CNC(=O)C2COc3ccccc3O2)ccc1O (centres undefined),-2,-45,-4,-24,4,.,.
CC(=O)OCC1O[C@@H](O[C@@H]2C[C@H]3C(C)(C)[C@H](OC(C)=O)CC[C@]3(C)[C@H]3CC[C@]45C[C@]4(CC[C@H]5[C@@H](C)C[C@@H](O)[C@H](O)C(C)(C)O)[C@@]32C)[C@H](O)[C@@H](O)[C@@H]1O (some centres undefined),93*,.,.,14,7,13,.
COc1ccc(-c2nn(-c3ccccc3)cc2C(=O)NC2CCCCC2C)cc1 (centres undefined),74*,25,8,11,-7,29,.
COc1ccc(N2CCN(C(=O)c3ccc(CS(=O)c4cccc(Cl)c4)o3)CC2)cc1 (centres undefined),.,2,.,.,.,.,.
Cc1c(C=C(C#N)c2ccc([N+](=O)[O-])cc2)c(=O)n(-c2ccccc2)n1C,.,8,-3,.,.,.,.
CCC(=O)Nc1ccc(NC(=O)CSc2nc3c(c(=O)n(C)c(=O)n3C)n2CC)cc1,9,8,-11,8,-4,.,.
COc1ccccc1-c1cc(C(F)(F)F)nc(S(=O)(=O)CCCC(=O)NC(C)C)n1,100*,33,2,-128,32,97*,31
N#Cc1c(NCCN)nc(-c2ccccc2)c2c1CCCC2,58*,-4,4,10,8,20,.
CCOc1ccc(NC(=O)C2CCN(S(C)(=O)=O)CC2)cc1,34,-36,-3,-4,5,.,.
O=[N+]([O-])c1ccc(-c2nc(NCc3ccccc3)c3ccccc3n2)cc1,60*,12,10,-87,-55,-5,.
CN(C)C/C=C/C(=O)Nc1cccc(-c2c[nH]c3ncnc(Oc4ccc(NC(=O)CC(=O)Nc5ccc(F)cc5)cc4F)c23)c1,68*,-14,-5,18,-8,2,.
CN(C)CCCNS(=O)(=O)c1ccc(N2CCC(c3ccc(Cl)cc3)=N2)cc1,100*,.,.,-15,23,100*,2
CCS(=O)(=O)Nc1ccc(C2=NN(C(=O)c3ccco3)C(c3ccco3)C2)cc1 (centres undefined),53*,14,-10,-55,38,74*,56*
CC(C)C[C@H]1CN=C(Nc2ccccc2)N1CC1CCC(C(C)(C)C)CC1 (some centres undefined),100*,-32,-18,-16,42,39,21
CCCCCCc1cc2cc(S(=O)(=O)c3ccc(Cl)cc3)c(=O)oc2cc1O,75*,2,5,3,20,34,.
O=C(/C=C/c1ccco1)NC(=S)Nc1cccc(-c2nc3ccccc3s2)c1,31,-27,-27,8,-18,.,.
CCn1c(=O)c(CCC(=O)N2CCOCC2)c(C)c2c(C)nn(-c3ccccc3)c21,62*,18,12,-10,-6,33,.
O=C(N/N=C/c1sc(N2CCOCC2)nc1-c1ccccc1)c1ccccc1Cl,-3,-4,0,27,35,.,.
Cc1ccc(-n2c(-c3ccccc3)cc(/C=N/NC(=O)CC#N)c2-c2ccccc2)cc1,55*,.,.,19,9,20,.
Cc1nc2ccc(NC(=O)c3ccc(C)c(S(=O)(=O)N4CCOCC4)c3)cc2s1,27,8,1,13,-3,.,.
Cc1ccc(NC(=O)CCCN2C(=O)/C(=C/C=C/c3ccccc3)SC2=S)cc1,57*,-1,-3,-20,1,41*,47*
COc1ccc2[nH]c(=O)c(CN(CCN3CCCC3)C(=O)Nc3ccccc3Cl)cc2c1,40,7,-9,3,-2,.,.
CCC1N=C(SC)NC(C)=C1C(=O)c1ccccc1 (centres undefined),15,4,-20,0,1,.,.
SMILES,Mdm2-MdmX inh,Shn3 inh set2,Gli-Sufu antag,697 NFkB inh,Jurkat NFkB inh,Mdm2 MdmX conf,Full FLuc ctr
Cc1ccc(C(=O)c2ccc(O)cc2)cc1C,-17,-40,-25,-19,-11,.,.
Cc1cccc(C(=O)OCC(=O)NCCN2C(=O)CSC2=O)c1[N+](=O)[O-],7,0,2,-3,3,.,.
CCOC(=O)c1c(O)c2cc(Cl)ccc2n(CC)c1=O,15,-17,-6,17,-18,.,.
CCN(CC)CCN(C(=O)Cn1nnc(-c2ccc(OC)c(OC)c2)n1)C(C(=O)NC1CCCC1)c1ccc(F)cc1 (centres undefined),75*,-5,-2,2,8,25,.
CC1=Nc2ccccc2/C1=C/c1sc(=N)n(-c2nccs2)c1O,99*,29,1,13,0,67*,22
CCOc1ccc(C(Nc2cccnc2)c2cc(Cl)c3cccnc3c2O)cc1 (centres undefined),64*,77,-3,-48,22,65*,43*
COc1cc(OC)cc(C(=O)Nc2nc(-c3ccccc3)c(-c3ccccc3)o2)c1,56*,54,-4,19,-6,36,.
OCCNc1ncnc2ccc(Br)cc12,48,23,9,13,15,.,.
O=C1C=C(c2ccc3ncccc3c2)C[C@@H](c2ccc(Cl)cc2)C1,54*,10,3,-16,49,46*,83*
C[C@H]1CN([C@@H](C)CO)C(=O)c2cccc(NC(=O)Nc3ccc(C(F)(F)F)cc3)c2O[C@@H]1CN(C)Cc1ccc(Cl)c(Cl)c1,72*,18,5,-10,-37,49*,75*
COc1cccc(CN(Cc2ccccc2F)S(=O)(=O)c2ccc(S(=O)(=O)NCc3ccccc3)cc2)c1,52*,9,1,-7,9,34,.
OC(CNCCc1ccc(C(F)(F)F)cc1)COC(c1ccccc1)c1ccccc1 (centres undefined),87*,32,10,0,-12,42*,56*
CC1(C)C[C@H]2C3=CCC4[C@@]5(C)CC[C@H](O)[C@](C)(CO)C5CC[C@@]4(C)[C@]3(C)C[C@H]3O[C@@H]1[C@H](O)[C@]32CO (some centres undefined),10,4,-31,11,-17,.,.
O=C(N/N=C1/CCCc2ccccc21)c1cc([N+](=O)[O-])cc([N+](=O)[O-])c1,67*,.,.,19,5,30,94*
O=C(Cn1nnc(-c2ccc(Cl)cc2)n1)NCc1ccco1,-11,22,-5,-40,-17,.,.
Cn1c(NCc2ccccc2)nc2cc(-c3ccccc3)sc2c1=O,.,-32,.,.,.,.,.
CC12CCC(C(=O)CC1=O)C2(C)C (centres undefined),.,-1,-16,.,.,.,.
